Key:
Test in all cases: DAPPL (digital affinity profiling via proximity ligation, sequencing); 10 mM Tris-HCl pH 7.5, 50 mM NaCl, 1 mM DTT, 4% glycerol, room temperature, 30 min; GST-TFs on glutathione beads, 16-mer random dsDNA library, 0.1% formaldehyde crosslink after washing; high values mean tight binding
FEV = molecular target: T1, FEV (Homo sapiens, UniProt Q99581 1-238); conditions: protein: recombinant; tags: N-terminal GST; dsDNA, one strand shown
T1 sequence: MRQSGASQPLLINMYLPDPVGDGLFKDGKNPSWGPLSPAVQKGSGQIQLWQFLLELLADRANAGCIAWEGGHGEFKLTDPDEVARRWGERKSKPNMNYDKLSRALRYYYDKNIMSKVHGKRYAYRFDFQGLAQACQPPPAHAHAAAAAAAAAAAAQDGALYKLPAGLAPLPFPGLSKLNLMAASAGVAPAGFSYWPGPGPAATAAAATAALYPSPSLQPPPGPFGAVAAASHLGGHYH
Outline: (§1)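 Pools of DNA-barcoded human transcription factors, expressed in yeast as GST fusions on glutathione beads and combined with a tag-only sample, were incubated with 200 nmole of a 16-mer random double-stranded DNA library. Incubation took 30 min at room temperature in Tris/NaCl/DTT/glycerol buffer and was followed by washing, 0.1% formaldehyde crosslinking, proximity ligation (BsaI/T4 ligase, 1 h, 37 °C), PCR amplification and sequencing on an Illumina NextSeq500. Binding signal is the ratio of a hexamer's read frequency for a factor to its frequency for the tag-only sample.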

ETV5 = ETV5 (Homo sapiens, UniProt P41161 1-510); conditions: protein: recombinant; tags: N-terminal GST; dsDNA, one strand shown
Sequence of ETV5 (P41161 whole entry): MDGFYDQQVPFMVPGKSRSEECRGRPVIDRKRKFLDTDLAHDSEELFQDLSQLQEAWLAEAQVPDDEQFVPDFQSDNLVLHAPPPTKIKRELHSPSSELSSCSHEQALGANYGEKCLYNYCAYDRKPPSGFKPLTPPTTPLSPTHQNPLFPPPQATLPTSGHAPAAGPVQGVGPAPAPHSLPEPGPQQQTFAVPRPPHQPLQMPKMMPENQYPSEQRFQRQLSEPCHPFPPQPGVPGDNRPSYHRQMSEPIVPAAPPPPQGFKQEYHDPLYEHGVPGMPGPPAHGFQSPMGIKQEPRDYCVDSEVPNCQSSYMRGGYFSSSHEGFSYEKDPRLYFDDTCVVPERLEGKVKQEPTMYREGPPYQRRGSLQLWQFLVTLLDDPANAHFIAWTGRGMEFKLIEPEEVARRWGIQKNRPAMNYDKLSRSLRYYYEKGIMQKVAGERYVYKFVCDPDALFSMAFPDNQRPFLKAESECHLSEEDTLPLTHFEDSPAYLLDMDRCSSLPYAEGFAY
Outline: as §1

HSF1 = HSF1 (Homo sapiens, UniProt Q00613 1-529); conditions: protein: recombinant; tags: N-terminal GST; chain copies: 3; dsDNA, one strand shown
Sequence of HSF1 (Q00613 whole entry): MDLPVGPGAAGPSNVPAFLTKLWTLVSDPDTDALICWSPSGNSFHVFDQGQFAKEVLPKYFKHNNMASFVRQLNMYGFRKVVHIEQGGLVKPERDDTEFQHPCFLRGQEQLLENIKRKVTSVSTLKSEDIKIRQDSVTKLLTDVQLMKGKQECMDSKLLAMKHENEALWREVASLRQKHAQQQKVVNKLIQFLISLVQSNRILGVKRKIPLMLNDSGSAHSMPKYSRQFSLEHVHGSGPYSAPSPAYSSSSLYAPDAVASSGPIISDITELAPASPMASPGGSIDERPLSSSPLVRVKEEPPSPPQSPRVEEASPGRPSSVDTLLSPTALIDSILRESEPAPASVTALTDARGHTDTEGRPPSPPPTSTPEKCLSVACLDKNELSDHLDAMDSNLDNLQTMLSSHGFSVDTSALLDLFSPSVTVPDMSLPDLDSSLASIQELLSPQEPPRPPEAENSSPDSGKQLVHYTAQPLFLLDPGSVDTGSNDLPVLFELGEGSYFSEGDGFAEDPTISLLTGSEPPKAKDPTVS
Outline: as §1

SPIC = molecular target: T2, SPIC (Homo sapiens, UniProt Q8N5J4 1-248); conditions: protein: recombinant; tags: N-terminal GST; dsDNA, one strand shown
T2 sequence: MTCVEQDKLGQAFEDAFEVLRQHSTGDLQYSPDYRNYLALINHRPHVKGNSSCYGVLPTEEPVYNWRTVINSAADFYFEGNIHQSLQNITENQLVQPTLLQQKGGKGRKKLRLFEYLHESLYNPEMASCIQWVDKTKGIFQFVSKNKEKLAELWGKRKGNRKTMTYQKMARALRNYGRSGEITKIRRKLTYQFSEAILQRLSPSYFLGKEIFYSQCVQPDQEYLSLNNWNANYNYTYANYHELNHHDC
Outline: as §1

ELF4 = ELF4 (Homo sapiens, UniProt Q99607 1-663); conditions: protein: recombinant; tags: N-terminal GST; dsDNA, one strand shown
Sequence of ELF4 (Q99607 whole entry): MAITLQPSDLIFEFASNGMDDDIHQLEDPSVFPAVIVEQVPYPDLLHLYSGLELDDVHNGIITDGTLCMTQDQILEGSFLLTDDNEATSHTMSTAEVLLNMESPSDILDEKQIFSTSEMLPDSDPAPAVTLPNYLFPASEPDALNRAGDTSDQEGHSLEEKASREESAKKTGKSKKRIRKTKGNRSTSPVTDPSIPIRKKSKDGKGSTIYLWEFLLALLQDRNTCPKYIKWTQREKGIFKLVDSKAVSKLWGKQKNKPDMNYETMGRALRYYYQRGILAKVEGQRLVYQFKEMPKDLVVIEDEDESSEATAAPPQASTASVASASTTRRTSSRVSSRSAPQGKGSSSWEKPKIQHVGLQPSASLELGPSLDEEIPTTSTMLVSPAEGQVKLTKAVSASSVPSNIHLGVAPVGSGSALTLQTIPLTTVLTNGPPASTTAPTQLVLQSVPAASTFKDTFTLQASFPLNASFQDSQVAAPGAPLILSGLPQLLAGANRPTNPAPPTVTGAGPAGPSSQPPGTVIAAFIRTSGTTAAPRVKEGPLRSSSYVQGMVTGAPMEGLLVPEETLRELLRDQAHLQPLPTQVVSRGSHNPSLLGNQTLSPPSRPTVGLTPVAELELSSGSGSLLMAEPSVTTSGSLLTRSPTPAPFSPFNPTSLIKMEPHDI
Outline: as §1

ELK4 = molecular target: T3, ELK4 (Homo sapiens, UniProt P28324-2 1-405); conditions: protein: recombinant; tags: N-terminal GST; dsDNA, one strand shown
T3 sequence: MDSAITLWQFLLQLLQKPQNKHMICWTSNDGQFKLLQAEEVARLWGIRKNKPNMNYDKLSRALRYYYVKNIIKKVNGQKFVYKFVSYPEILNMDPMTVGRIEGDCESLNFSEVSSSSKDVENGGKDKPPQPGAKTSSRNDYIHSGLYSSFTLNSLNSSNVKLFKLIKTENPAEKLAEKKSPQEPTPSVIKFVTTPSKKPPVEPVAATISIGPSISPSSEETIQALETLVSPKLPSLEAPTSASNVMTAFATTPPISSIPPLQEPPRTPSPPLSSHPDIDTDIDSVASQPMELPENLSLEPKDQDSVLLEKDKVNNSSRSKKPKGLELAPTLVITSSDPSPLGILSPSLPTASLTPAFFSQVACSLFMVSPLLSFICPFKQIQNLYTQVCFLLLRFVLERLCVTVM
Outline: as §1

ETV2 = molecular target: T4, ETV2 (Homo sapiens, UniProt O00321 1-342); conditions: protein: recombinant; tags: N-terminal GST; dsDNA, one strand shown
T4 sequence: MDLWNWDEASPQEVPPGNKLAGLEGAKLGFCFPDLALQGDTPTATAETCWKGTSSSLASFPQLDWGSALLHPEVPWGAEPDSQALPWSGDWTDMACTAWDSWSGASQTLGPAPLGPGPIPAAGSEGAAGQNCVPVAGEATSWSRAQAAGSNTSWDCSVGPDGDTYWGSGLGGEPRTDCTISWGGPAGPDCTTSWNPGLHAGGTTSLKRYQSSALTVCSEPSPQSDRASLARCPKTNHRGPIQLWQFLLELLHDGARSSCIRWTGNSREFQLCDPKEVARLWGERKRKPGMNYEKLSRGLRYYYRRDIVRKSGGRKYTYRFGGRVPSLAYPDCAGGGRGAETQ
Outline: as §1

ELF3 = molecular target: T5, ELF3 (Homo sapiens, UniProt P78545 1-371); conditions: protein: recombinant; tags: N-terminal GST; dsDNA, one strand shown
T5 sequence: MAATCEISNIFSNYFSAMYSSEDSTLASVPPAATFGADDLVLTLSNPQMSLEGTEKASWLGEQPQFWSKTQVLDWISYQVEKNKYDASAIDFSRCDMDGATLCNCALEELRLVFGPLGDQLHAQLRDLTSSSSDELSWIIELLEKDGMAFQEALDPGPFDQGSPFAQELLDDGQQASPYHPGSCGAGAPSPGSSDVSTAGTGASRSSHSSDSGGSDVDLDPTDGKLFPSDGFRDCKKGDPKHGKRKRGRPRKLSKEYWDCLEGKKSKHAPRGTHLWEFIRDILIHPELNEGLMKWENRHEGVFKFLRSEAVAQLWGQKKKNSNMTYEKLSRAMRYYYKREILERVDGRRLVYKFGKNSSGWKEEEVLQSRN
Outline: as §1

CRX = CRX (Homo sapiens, UniProt O43186 1-299); conditions: protein: recombinant; tags: N-terminal GST; dsDNA, one strand shown
Sequence of CRX (O43186 whole entry): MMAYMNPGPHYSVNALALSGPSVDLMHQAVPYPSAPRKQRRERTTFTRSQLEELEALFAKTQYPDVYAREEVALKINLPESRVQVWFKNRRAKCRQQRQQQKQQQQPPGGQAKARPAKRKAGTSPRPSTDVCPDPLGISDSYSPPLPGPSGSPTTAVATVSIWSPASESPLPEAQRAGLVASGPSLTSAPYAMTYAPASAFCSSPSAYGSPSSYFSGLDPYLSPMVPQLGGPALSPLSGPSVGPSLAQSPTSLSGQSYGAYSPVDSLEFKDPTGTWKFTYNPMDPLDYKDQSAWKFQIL
Outline: as §1

ETV1 = ETV1 (Homo sapiens, UniProt P50549 1-477); conditions: protein: recombinant; tags: N-terminal GST; dsDNA, one strand shown
Sequence of ETV1 (P50549 whole entry): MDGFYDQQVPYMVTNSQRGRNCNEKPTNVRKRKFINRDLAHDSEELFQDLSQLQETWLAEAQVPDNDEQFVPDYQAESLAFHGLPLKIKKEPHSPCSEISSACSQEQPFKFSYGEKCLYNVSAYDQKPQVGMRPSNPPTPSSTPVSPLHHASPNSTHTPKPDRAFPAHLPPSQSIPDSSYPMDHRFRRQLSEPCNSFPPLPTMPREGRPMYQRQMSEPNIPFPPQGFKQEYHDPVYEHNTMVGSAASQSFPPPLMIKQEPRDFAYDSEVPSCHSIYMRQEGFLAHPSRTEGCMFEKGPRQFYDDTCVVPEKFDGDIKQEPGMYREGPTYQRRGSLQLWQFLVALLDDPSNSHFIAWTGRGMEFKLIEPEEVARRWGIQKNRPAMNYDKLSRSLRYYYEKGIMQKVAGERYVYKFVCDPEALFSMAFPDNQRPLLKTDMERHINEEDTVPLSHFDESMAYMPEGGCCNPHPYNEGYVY
Outline: as §1

ERF = molecular target: T6, ERF (Homo sapiens, UniProt P50548 1-548); conditions: protein: recombinant; tags: N-terminal GST; dsDNA, one strand shown
T6 sequence: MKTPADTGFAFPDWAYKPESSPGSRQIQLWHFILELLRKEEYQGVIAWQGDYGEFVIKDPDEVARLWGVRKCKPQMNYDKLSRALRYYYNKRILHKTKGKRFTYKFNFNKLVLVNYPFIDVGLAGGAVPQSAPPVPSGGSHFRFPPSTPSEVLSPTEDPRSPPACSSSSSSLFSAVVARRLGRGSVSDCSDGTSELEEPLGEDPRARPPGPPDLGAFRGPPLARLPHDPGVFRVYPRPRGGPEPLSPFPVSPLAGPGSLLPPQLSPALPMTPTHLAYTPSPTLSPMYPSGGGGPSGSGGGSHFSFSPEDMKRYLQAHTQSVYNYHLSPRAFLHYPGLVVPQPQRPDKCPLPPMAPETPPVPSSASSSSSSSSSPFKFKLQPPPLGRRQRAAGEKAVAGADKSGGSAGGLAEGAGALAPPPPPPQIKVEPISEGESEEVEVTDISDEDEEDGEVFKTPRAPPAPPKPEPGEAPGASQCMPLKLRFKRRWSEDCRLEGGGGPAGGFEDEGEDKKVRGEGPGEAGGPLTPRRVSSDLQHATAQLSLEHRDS
Outline: as §1

ETV3L = molecular target: T7, ETV3L (Homo sapiens, UniProt Q6ZN32 1-361); conditions: protein: recombinant; tags: N-terminal GST; dsDNA, one strand shown
T7 sequence: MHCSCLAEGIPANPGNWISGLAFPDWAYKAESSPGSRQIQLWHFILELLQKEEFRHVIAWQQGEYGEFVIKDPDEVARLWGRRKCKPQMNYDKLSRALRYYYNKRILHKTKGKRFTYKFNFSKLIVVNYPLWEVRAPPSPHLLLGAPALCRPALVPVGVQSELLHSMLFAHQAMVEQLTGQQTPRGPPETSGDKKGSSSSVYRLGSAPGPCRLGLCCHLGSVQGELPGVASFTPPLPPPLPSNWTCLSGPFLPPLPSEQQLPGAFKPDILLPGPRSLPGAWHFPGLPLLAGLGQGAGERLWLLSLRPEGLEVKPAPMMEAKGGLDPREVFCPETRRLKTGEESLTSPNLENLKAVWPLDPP
Outline: as §1

ETS2 = molecular target: T8, ETS2 (Homo sapiens, UniProt P15036 1-469); conditions: protein: recombinant; tags: N-terminal GST; dsDNA, one strand shown
T8 sequence: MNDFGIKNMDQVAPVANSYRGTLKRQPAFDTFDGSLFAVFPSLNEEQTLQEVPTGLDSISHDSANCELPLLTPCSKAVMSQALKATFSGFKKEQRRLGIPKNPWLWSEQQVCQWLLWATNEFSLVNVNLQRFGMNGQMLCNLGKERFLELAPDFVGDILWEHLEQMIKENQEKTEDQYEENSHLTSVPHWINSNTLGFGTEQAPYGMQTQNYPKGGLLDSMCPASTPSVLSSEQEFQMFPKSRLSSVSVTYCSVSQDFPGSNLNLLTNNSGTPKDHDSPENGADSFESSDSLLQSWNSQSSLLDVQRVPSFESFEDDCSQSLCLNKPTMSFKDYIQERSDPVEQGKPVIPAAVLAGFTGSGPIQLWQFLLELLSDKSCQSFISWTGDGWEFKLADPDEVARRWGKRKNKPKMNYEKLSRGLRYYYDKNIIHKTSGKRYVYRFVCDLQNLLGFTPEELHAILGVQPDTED
Outline: as §1

ELF5 = molecular target: T9, ELF5 (Homo sapiens, UniProt Q9UKW6-2 1-255); conditions: protein: recombinant; tags: N-terminal GST; dsDNA, one strand shown
T9 sequence: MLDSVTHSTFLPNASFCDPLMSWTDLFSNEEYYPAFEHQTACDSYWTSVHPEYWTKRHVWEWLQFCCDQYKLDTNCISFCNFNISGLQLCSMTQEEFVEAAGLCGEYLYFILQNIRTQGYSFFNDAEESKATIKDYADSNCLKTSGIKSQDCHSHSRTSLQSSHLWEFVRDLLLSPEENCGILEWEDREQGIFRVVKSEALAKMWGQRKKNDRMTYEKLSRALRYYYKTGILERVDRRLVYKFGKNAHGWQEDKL
Outline: as §1

ETV3 = molecular target: T10, ETV3 (Homo sapiens, UniProt P41162-2 1-143); conditions: protein: recombinant; tags: N-terminal GST; dsDNA, one strand shown
T10 sequence: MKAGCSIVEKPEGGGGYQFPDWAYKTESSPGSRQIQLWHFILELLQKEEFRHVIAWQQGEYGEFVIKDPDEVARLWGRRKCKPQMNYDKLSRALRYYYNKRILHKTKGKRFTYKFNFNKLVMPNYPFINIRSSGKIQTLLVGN
Outline: as §1

ETV6 = ETV6 (Homo sapiens, UniProt P41212 1-452); conditions: protein: recombinant; tags: N-terminal GST; dsDNA, one strand shown
Sequence of ETV6 (P41212 whole entry): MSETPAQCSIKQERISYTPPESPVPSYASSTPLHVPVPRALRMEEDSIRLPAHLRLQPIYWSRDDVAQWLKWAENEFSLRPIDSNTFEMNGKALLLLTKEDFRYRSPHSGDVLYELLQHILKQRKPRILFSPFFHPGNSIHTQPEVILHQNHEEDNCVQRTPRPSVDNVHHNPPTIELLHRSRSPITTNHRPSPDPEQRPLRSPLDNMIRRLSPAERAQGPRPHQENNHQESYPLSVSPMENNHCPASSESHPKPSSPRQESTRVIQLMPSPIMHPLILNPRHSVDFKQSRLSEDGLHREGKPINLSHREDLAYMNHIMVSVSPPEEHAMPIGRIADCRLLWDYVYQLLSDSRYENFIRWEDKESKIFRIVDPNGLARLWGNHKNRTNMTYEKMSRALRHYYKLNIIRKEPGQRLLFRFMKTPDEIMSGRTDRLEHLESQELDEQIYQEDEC
Outline: as §1

AGCCCC
binding signal (FEV): 1.12 fold enrichment (6-mer frequency, TF over GST control)
binding signal (ETV5): 1.14 fold enrichment (6-mer frequency, TF over GST control)
binding signal (HSF1): 1.02 fold enrichment (6-mer frequency, TF over GST control)
binding signal (SPIC): 1.09 fold enrichment (6-mer frequency, TF over GST control)
binding signal (ELF4): 1.07 fold enrichment (6-mer frequency, TF over GST control)
binding signal (ELK4): 1.17 fold enrichment (6-mer frequency, TF over GST control)
binding signal (ETV2): 1.23 fold enrichment (6-mer frequency, TF over GST control)
binding signal (ELF3): 1.15 fold enrichment (6-mer frequency, TF over GST control)
binding signal (CRX): 1.17 fold enrichment (6-mer frequency, TF over GST control)
binding signal (ETV1): 1.02 fold enrichment (6-mer frequency, TF over GST control)
binding signal (ERF): 1.03 fold enrichment (6-mer frequency, TF over GST control)
binding signal (ETV3L): 1.07 fold enrichment (6-mer frequency, TF over GST control)
binding signal (ETS2): 1.09 fold enrichment (6-mer frequency, TF over GST control)
binding signal (ELF5): 1.01 fold enrichment (6-mer frequency, TF over GST control)
binding signal (ETV3): 1.11 fold enrichment (6-mer frequency, TF over GST control)
binding signal (ETV6): 1.12 fold enrichment (6-mer frequency, TF over GST control)

Reference: PMC7862700, “An all-to-all approach to the identification of sequence-specific readers for epigenetic DNA modifications on cytosine”
